# Reference: ChEMBL document CHEMBL1857833, “Screening and optimization of specific chemical series against human African Trypanosomiasis (HAT)”
# Hit rate of the full screen: of about 4,400 compounds, about 390 (8.9%) showed an effect of 50% or more. The list comes from a sample in which strong results are over-represented; it also holds similar structures and randomly drawn compounds.
# Tested on: Trypanosoma brucei
# Assay: DNDI: Inhibition of Human African Trypanosomiasis, SBRI 427, in vitro at 2 ug.mL-1
# Format: functional
row,Structure (SMILES),% inhibition
1,CC1CC(N/C(=N\O)c2cccnc2OCC(C)(C)C)CC(C)(C)C1 (stereo not given),44%
2,CSc1ccc(Oc2nc(C)ccc2/C(=N/O)NCc2ccccc2C)cc1,7%
3,CSc1ccc(Oc2cc(/C(=N/O)NC3CCc4ccccc43)ccn2)cc1 (stereo not given),9%
4,Brc1ccccc1-c1nc(CNCCCn2ccnc2)co1,2%
5,Cc1ccc(Oc2ccc(/C(=N/O)NC3CCCC3)cn2)c(C)c1,91%
6,Cc1cc(Oc2ncccc2/C(N)=N/O)cc(C(C)C)c1,20%
7,Cc1ccccc1CN/C(=N\O)c1cccnc1Oc1c(F)cccc1F,95%
8,O/N=C(\NCc1c(F)cccc1F)c1ccnc(Oc2cccc3c2CCCC3)c1,37%
9,COc1cccc(-c2nc(CN3CCN(c4ccccn4)CC3)co2)c1,-9%
10,COc1ccc(CCN(C)Cc2coc(-c3ccc(F)cc3)n2)cc1OC,-7%
11,COc1cccc(Oc2ccc(/C(=N/O)NC3CCN(Cc4ccccc4)C3)cn2)c1 (stereo not given),-3%
12,CN(Cc1coc(-c2ccccc2Cl)n1)C1CCN(Cc2ccccc2)C1 (stereo not given),-15%
13,CCOc1ccccc1-c1nc(CN(C)CC2OCCO2)co1,-5%
14,O/N=C(\NCCN1CCOCC1)c1cccnc1Oc1ccc2ccccc2c1,-10%
15,CCOc1ccccc1-c1nc(CN2CCC=N2)co1,-3%
16,O/N=C(\NCc1ccccn1)c1cccnc1Oc1cc(Cl)ccc1Cl,0%
17,Cc1cc(Oc2ccc(/C(=N/O)N(C)Cc3cccnc3)cn2)cc(C(C)C)c1,12%
18,COc1cc(C)ccc1Oc1nc(C)ccc1/C(=N/O)NCC(C)C,100%
19,CCOc1ccccc1CNCc1coc(-c2cccs2)n1,-4%
20,O/N=C(\NC1CCc2ccccc21)c1cccnc1Oc1ccc(F)cc1Cl (stereo not given),9%
21,O/N=C(\NC1CCCCC1)c1ccnc(Oc2cccc3c2CCCC3)c1,99%
22,CCOc1ccc(-c2nc(Cn3ccnc3C(C)C)co2)cc1,10%
23,COCCN(Cc1coc(-c2ccc(OC)cc2)n1)C(C)C,-10%
24,CC(C)N/C(=N\O)c1cccnc1Oc1ccc(-n2cncn2)cc1,42%
25,Clc1ccc(-c2nc(CNCCCN3CCOCC3)co2)c(Cl)c1,23%
26,Cc1ccc(/C(=N/O)NC2CCCC2)c(Oc2ccc3oc4ccccc4c3c2)n1,99%
27,CCOC(=O)CC(C)NCc1coc(-c2ccc(Cl)cc2Cl)n1 (stereo not given),-1%
28,Oc1ccc(-c2nc(CNCc3ccccc3)co2)cc1,1%

row,Structure (SMILES),% inhibition
1,Oc1ccc(-c2nc(CNC3CCCCCC3)co2)cc1,16%
2,CN(/C(=N\O)c1ccnc(Oc2ccc(F)c(Cl)c2)c1)C1CCCCC1,94%
3,CCCC(CCC)NCc1coc(-c2ccccc2OCC)n1,98%
4,Cc1cc(Oc2ccc(/C(=N/O)NCC3CC3)cn2)cc(C(C)C)c1,97%
5,Fc1ccc(-c2nc(CN(Cc3ccccn3)Cc3ccccn3)co2)cc1,48%
6,Brc1ccccc1-c1nc(CNCc2ccccc2)co1,11%
7,CC(C)c1ccc(N/C(=N\O)c2ccnc(Oc3ccc(F)c(Cl)c3)c2)cc1,0%
8,CN(Cc1coc(-c2ccccc2F)n1)Cc1cccc2ccccc12,-49%
9,Cc1ccc(Oc2ncccc2/C(=N/O)N2CC(C)CC(C)C2)c2c1CCC2 (stereo not given),6%
10,Cc1cc(Oc2ccc(/C(=N/O)NC3CC3)cn2)cc(C(C)C)c1,62%
11,Cc1ccc(Oc2ccc(/C(=N/O)NC3CC3)cn2)c(C)c1,26%
12,CC1CC(N/C(=N\O)c2cccnc2Oc2ccccc2OC(C)C)CC(C)(C)C1 (stereo not given),99%
13,CCCN/C(=N\O)c1cccnc1Oc1ccc2ccccc2c1,25%
14,c1ccc(-c2nccn2Cc2coc(-c3cccc4ccccc34)n2)cc1,-1%
15,O/N=C(\NCc1ccccn1)c1cccnc1Oc1ccc(F)cc1Cl,20%
16,CCN(Cc1coc(-c2ccc(F)cc2)n1)c1ccc2c(c1)OCO2,-2%
17,CCN(CCNCc1coc(-c2ccccc2Br)n1)c1cccc(C)c1,-30%
18,CC(C)Oc1ccccc1Oc1ncccc1/C(=N/O)NCc1ccncc1,7%
19,Cc1ccc(CNCc2coc(-c3ccccc3Br)n2)o1,3%
20,O/N=C(/c1ccnc(Oc2cccc(F)c2)c1)N1CCCCCC1,3%
21,Cc1cc(N2CCN(Cc3coc(-c4cccc5ccccc45)n3)CC2)c2ccccc2n1,52%
22,CC1CCc2ccccc2N1/C(=N\O)c1cccnc1Oc1ccc(-n2cncn2)cc1 (stereo not given),81%
23,O/N=C(\NCc1c(F)cccc1F)c1ccc(Oc2ccc(Cl)cc2)nc1,6%
24,O/N=C(\NCc1ccncc1)c1cccnc1OCc1ccccc1F,-12%
25,O/N=C(\NCc1ccco1)c1cccnc1OCc1ccccc1,17%
26,CC(C)c1ccc(N/C(=N\O)c2cccnc2OCC(C)(C)C)cc1,14%
27,CC(C)N/C(=N\O)c1cccnc1OCC(C)(C)C,100%
